{"source": "PubChem BioAssay (EPA / NIEHS)", "note": "Inconclusive results are not listed. Activity calls are given as the source filed them. The calls were made as follows: active = hit-call score of the fitted dose curve at least 0.9, where 1 is the maximum; inconclusive = response in the unintended direction; inactive = score below 0.9.", "data": [{"assay": "CCTE_Shafer_MEA_acute_AB: CCTE's Alamar Blue Assay for Cytotoxicity in the Neural Acute Assay, Shafer Lab (AID 2284069);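 also: active compounds lower the viability signal compared with DMSO wells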", "experimental": "CCTE_Shafer_MEA_acute assay is conducted using Axion Biosystems 48 well microelectrode array (MEA) plates and Maestro recording system. Each well of the MEA plate contains a grid of 16 microelectrodes embedded in the culture surface. Electrically active cells, such as neurons, can be cultured over the electrodes, and electrical activity in these cells can be recorded extracellularly. The spontaneous firing of neurons is captured from each electrode on a microsecond timescale providing both temporally and spatially precise data. […] The CCTE_Shafer_MEA_acute assay uses primary cultures of rat cortical neurons. As these cultures mature over time, neural networks develop functional activity and form cohesive networks in which electrical activity can be highly coordinated. Baseline 40-minute recordings are made on days post-plating 13 or 15, followed by a secondary 40-minute recording after chemical exposure.CCTE_Shafer_MEA_acute_AB is a component of the CCTE_Shafer_MEA_acute assay. It measures the resazurin reduction using fluorescence.Data from the assay component CCTE_Shafer_MEA_acute_AB was analyzed into 1 assay endpoint. This assay endpoint, CCTE_Shafer_MEA_acute_AB, was analyzed in the positive analysis fitting direction relative to DMSO as the negative control and baseline of activity. Using a type of viability reporter, loss-of-signal activity can be used to understand cell viability.\nMetabolic activity was determined using the CellTiter Blue (CTB) assay (Promega Cat. #8081), following the manufacturer's instructions with the following modifications. Following the removal of the 50 uL sample for the LDH assay, 450 uL of media was removed from each well and replaced with 200 uL of fresh media containing a 1:6 dilution of CTB reagent for the determination of metabolic activity. Fluorescence was measured in a Fluorostar Optima fluorimeter using an excitation wavelength of 544 nm and an emission wavelength of 590 nm.", "values": [{"smiles": "NC(=Nc1ccccc1)Nc1ccccc1", "outcome": "inactive"}, {"smiles": "O=C(N[C@@H](c1ccccc1)[C@@H]1CCCCN1)c1cccc(C(F)(F)F)c1Cl", "outcome": "inactive"}, {"smiles": "CCN(CC)CCOc1ccc(C(=C(Cl)c2ccccc2)c2ccccc2)cc1", "outcome": "inactive"}, {"smiles": "CC(C)NCC(O)c1ccc(O)c(O)c1", "note": "(stereo not given)", "outcome": "inactive"}, {"smiles": "CC(C)COC(=O)CCCCC(=O)OCC(C)C", "outcome": "inactive"}, {"smiles": "Oc1ccc(O)cc1", "outcome": "inactive"}, {"smiles": "Cc1cc(Cc2ccc(N)c(C)c2)ccc1N", "outcome": "inactive"}, {"smiles": "CN(C)CCCN1c2ccccc2Sc2ccc(Cl)cc21", "outcome": "inactive"}, {"smiles": "C/C=C/c1ccc(OC)cc1", "outcome": "inactive"}, {"smiles": "CN(C)C(=O)NC1(c2ccccc2)CCN(CC[C@@]2(c3ccc(F)c(F)c3)CN(C(=O)c3ccccc3)CCO2)CC1", "outcome": "inactive"}, {"smiles": "c1ccc2occc2c1", "outcome": "inactive"}, {"smiles": "CN(C)C(=O)NC1(c2ccccc2)CCN(CCC[C@]2(c3ccc(Cl)c(Cl)c3)CCCN(C(=O)c3ccccc3)C2)CC1", "outcome": "inactive"}, {"smiles": "Nc1nc(=S)c2[nH]cnc2[nH]1", "outcome": "inactive"}, {"smiles": "COC(=O)[C@H]1[C@H]2C[C@@H]3c4[nH]c5cc(OC)ccc5c4CCN3C[C@H]2C[C@@H](OC(=O)c2cc(OC)c(OC)c(OC)c2)[C@@H]1OC", "outcome": "inactive"}, {"smiles": "COc1ccc(OC(F)(F)F)cc1CN[C@H]1CCCN[C@H]1c1ccccc1", "outcome": "inactive"}, {"smiles": "CCCC(=O)O", "outcome": "inactive"}, {"smiles": "Cc1c(C)c2c(c(C)c1O)CCC(C)(COc1ccc(CC3SC(=O)NC3=O)cc1)O2", "note": "(stereo not given)", "outcome": "inactive"}, {"smiles": "CCc1cc(C2=C(C(=O)O)N(c3ccccc3C(F)(F)F)S(=O)(=O)c3ccccc32)cc2c1OCO2", "outcome": "inactive"}, {"smiles": "O=C1OC(c2ccc(O)cc2)(c2ccc(O)cc2)c2ccccc21", "outcome": "inactive"}, {"smiles": "CSc1ccc(Oc2ccc(S(N)(=O)=O)cc2CN(C)C)cc1C", "outcome": "inactive"}]}]}
